Data as given in PubChem BioAssay (NCATS).
Results filed as inconclusive are left out. Active and inactive are the calls of the source. The call rests on the fitted dose curve; in most records, active means well fitted curve in the direction sought with a large enough effect; inconclusive means small, poorly fitted or top-dose-only effect, or another doubt; inactive means no such curve, though single readings can be large; an effect the other way counts as inactive or inconclusive.

What was measured:
[1] = target: Rap guanine nucleotide exchange factor 3 (Homo sapiens) (UniProt O95398); assay: Confirmatory qHTS for antagonist of cAMP-regulated guanine nucleotide exchange factor 3 (EPAC1) (AID 1645880); settings: EPAC1 Rap1B-BODIPY-GDP exchange, fluorescence; series mostly up to 115 µM; further: nearly all actives have a fitted effect of over 55% in size; further: potency means the concentration at half of the fitted maximal effect
Method in brief: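 Nucleotide exchange uses 100 nM EPAC1, 250 nM RAP1B-BODIPY-GDP and 50 uM GDP, with compounds in a concentration-titration series. After 5 min at room temperature, fluorescence (480 nm ex/540 nm em) is read every 5 min for 30 min. Data are normalized to control ATA and DMSO.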

[2] = target: Rap guanine nucleotide exchange factor 3 (Homo sapiens) (UniProt O95398); assay: Confirmatory qHTS for agonist of cAMP-regulated guanine nucleotide exchange factor 3 (EPAC1) (AID 1645881); settings: EPAC1 Rap1B BODIPY-GDP exchange fluorescence; series mostly up to 154 µM;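 further: EPAC1 catalysed release of BODIPY-GDP from Rap1B seen as fluorescence loss; 100% = effect of cAMP agonist control; nearly all actives have a fitted effect of over 75% in size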
[3] = target: Rap guanine nucleotide exchange factor 4 (Homo sapiens) (UniProt Q8WZA2); assay: Confirmatory qHTS for agonist of cAMP-regulated guanine nucleotide exchange factor 4 (EPAC2) (AID 1645884); settings: EPAC2 GEF activity, Rap1B-BODIPY-GDP fluorescence; series mostly up to 154 µM;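 further: nucleotide exchange releases bodipy-GDP from Rap1 and this lowers its fluorescence; on the % scale 0 is the no-effect control and ±100 the full control effect; nearly all actives have a fitted effect of over 65% in size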
[4] = target: Rap guanine nucleotide exchange factor 4 (Homo sapiens) (UniProt Q8WZA2); assay: Confirmatory qHTS for antagonist of cAMP-regulated guanine nucleotide exchange factor 4 (EPAC2) (AID 1645885); settings: EPAC2 Rap1B-BODIPY-GDP exchange fluorescence, biochemical; series mostly up to 12.7 µM; further: nearly all actives have a fitted effect of over 25% in size; further: potency means the concentration at half of the fitted maximal effect; on activity change, negative = inhibition: on the % scale 0 is the no-effect control and ±100 the full control effect
[5] = target: Rap guanine nucleotide exchange factor 3 (Homo sapiens) (UniProt O95398); assay: Counterscreen qHTS for antagonist of cAMP-regulated guanine nucleotide exchange factor 3 (EPAC1) (AID 1645888); settings: Rap1B-BODIPY-GDP nucleotide exchange, fluorescence; series mostly up to 154 µM;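 further: fluorescence loss as bound BODIPY-GDP is released from Rap1B; % of control where 0% means no effect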
Method in brief: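 Rap1B-BODIPY-GDP 250 nM + GDP 50 uM; cpds 7-pt, final 9.74 nM–152 uM (activator mode) or from 7.32 nM upwards (inhibitor mode); RT; FI 480/540 nm at 5 and 30 min, then ± cAMP, reread.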

Rap guanine nucleotide exchange factor 3 (Homo sapiens), sequence (O95398 whole entry, looked up): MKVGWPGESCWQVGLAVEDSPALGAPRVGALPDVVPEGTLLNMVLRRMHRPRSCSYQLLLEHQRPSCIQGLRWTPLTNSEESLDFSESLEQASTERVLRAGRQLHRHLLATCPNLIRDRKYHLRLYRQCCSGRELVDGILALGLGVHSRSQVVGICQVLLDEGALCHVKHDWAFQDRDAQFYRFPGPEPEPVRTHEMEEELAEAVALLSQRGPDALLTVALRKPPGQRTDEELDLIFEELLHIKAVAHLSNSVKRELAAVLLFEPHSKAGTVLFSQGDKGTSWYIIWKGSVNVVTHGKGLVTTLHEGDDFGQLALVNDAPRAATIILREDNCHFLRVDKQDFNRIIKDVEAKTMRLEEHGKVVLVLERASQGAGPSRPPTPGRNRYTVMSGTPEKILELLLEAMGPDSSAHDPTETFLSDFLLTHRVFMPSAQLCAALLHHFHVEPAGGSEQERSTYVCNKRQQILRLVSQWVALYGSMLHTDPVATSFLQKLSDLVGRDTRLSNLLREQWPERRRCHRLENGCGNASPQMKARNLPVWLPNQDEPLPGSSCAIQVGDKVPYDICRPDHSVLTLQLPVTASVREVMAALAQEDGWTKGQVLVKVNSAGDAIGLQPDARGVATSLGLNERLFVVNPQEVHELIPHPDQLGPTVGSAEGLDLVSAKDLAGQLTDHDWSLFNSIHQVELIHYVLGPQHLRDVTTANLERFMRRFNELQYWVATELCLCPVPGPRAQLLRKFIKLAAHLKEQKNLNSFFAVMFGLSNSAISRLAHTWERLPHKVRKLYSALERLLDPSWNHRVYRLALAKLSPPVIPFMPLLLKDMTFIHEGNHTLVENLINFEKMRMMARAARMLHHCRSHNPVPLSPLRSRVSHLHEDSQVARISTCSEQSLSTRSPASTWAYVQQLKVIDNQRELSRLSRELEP
Rap guanine nucleotide exchange factor 4 (Homo sapiens), sequence (Q8WZA2 whole entry, looked up): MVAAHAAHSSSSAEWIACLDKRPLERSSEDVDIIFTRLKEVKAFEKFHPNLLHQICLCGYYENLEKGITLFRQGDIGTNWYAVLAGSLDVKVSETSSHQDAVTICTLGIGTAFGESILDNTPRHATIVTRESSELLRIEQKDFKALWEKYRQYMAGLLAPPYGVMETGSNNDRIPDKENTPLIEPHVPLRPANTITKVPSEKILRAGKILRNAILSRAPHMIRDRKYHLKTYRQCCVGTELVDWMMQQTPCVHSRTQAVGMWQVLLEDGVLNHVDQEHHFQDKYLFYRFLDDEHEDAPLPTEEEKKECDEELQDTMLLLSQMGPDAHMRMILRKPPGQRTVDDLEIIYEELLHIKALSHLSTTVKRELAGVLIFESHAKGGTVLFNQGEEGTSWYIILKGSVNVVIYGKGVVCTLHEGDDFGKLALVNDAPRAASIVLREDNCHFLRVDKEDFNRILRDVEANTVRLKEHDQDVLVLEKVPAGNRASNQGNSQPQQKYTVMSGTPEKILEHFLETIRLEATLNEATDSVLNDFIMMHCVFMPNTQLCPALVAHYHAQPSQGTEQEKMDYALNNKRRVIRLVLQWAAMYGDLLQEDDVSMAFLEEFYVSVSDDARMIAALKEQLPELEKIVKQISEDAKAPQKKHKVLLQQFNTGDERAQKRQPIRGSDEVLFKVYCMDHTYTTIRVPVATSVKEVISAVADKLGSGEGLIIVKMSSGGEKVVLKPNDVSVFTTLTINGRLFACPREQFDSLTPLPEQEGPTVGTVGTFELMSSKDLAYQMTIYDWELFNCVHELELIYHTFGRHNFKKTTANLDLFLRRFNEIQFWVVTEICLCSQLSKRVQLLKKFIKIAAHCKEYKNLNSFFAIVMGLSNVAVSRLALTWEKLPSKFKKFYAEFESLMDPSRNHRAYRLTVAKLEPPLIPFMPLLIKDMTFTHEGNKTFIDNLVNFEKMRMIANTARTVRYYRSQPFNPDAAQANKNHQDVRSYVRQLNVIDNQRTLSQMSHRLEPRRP

CS(=O)(=O)c1ccc2c(c1)sc1nc(=O)c(/C=C3/C=CC(=O)C(O)=C3)c(N)n12
active: Potency [1] 3.38 µM
inactive: Potency [2] | Potency [3] | Potency [4] | Potency [5]

O=C(COC(=O)c1nc(Cl)ccc1Cl)c1ccccc1Cl
inactive: Potency [1] | Potency [2] | Potency [3] | Potency [4] | Potency [5]

CC(C)N1CCc2c(sc(NC(=O)c3ccc(S(=O)(=O)N4CCCCC4C)cc3)c2C(N)=O)C1 (stereo not given)
active: Potency [1] 89.1 µM
inactive: Potency [2] | activation [3] 4.64% [at 17.1 µM, percent relative to cAMP agonist control] | Potency [4] | activity change, negative = inhibition [5] 3.44% [at 30.8 µM]

Cc1cn2c(=O)cc(COC(=O)c3ccc(NC(=O)C(C)Oc4ccccc4)cc3)nc2s1 (stereo not given)
inactive: Potency [1] | Potency [2] | Potency [3] | Potency [4] | Potency [5]

COc1cc(/C=C2\SC(=S)N(NS(=O)(=O)c3ccc(C)cc3)C2=O)ccc1O
active: Potency [1] 22.4 µM
inactive: Potency [2] | activation [3] 2.55% [at 17.1 µM, percent relative to cAMP agonist control] | Potency [4] | activity change, negative = inhibition [5] -2.35% [at 30.8 µM]

CNC(=O)c1c(NC(=O)C2=COCCO2)sc(C)c1C
inactive: Potency [1] | Potency [2] | Potency [3] | Potency [4] | Potency [5]

O=C(OCC(=O)N1CCN(S(=O)(=O)c2ccc(Cl)cc2)CC1)c1cccc(OC(F)F)c1
inactive: Potency [1] | Potency [2] | activation [3] 0.331% [at 17.1 µM, percent relative to cAMP agonist control] | Potency [4] | activity change, negative = inhibition [5] -17.2% [at 30.8 µM]

COc1cccc2sc(N3CCN(c4nc5ccccc5s4)CC3)nc12
inactive: Potency [1] | Potency [2] | activation [3] 2.2% [at 17.1 µM, percent relative to cAMP agonist control] | Potency [4] | activity change, negative = inhibition [5] -13.4% [at 30.8 µM]

CC(C)(C)c1ccc(OCCC(=O)OCC(=O)Nc2ccc(N3CCOCC3)cc2)cc1
inactive: Potency [1] | Potency [2] | Potency [3] | Potency [4] | Potency [5]

COc1ccc2ccccc2c1C(=O)/C=C\c1ccoc1
active: Potency [1] 42.6 µM
inactive: Potency [2] | Potency [3] | Potency [4] | Potency [5]

Cc1ccc(S(=O)(=O)Nc2ccccc2C=Nc2cccc(C)c2C)cc1
inactive: Potency [1] | Potency [2] | Potency [3] | Potency [4] | Potency [5]

Cc1ccc(C(=O)c2coc3ccc(O)c(Cl)c23)cc1
active: Potency [4] 84.9 µM
inactive: Potency [1] | Potency [2] | Potency [3] | Potency [5]

Oc1ccc(-c2csc(Nc3cccnc3)n2)cc1
inactive: Potency [1] | Potency [2] | activation [3] 0.321% [at 17.1 µM, percent relative to cAMP agonist control] | Potency [4] | activity change, negative = inhibition [5] -8.51% [at 30.8 µM]

CCOC(=O)N1CCN(c2ccc(S(=O)(=O)N(Cc3ccccc3)Cc3ccccc3)cn2)CC1
inactive: Potency [1] | Potency [2] | Potency [3] | Potency [4] | Potency [5]

CCOc1ccc(N2CC(c3nc4ccccc4n3Cc3cccc(Cl)c3)CC2=O)cc1 (stereo not given)
inactive: Potency [1] | Potency [2] | Potency [3] | Potency [4] | Potency [5]

CNc1c(-n2cc(C(=O)OC)c(C(=O)OC)c2C(=O)OC)c(=O)n(C)c(=O)n1C
inactive: Potency [1] | Potency [2] | Potency [3] | Potency [4] | Potency [5]

CCCCCCOC(=O)C(C#N)c1nc2ccccc2nc1N1CCOCC1 (stereo not given)
active: Potency [1] 75.7 µM | Potency [4] 75.7 µM
inactive: Potency [2] | Potency [3] | Potency [5]

C/C(=N\NC(=O)c1cc2ccccc2cc1O)c1cc2ccccc2o1
active: Potency [1] 37.9 µM
inactive: Potency [2] | Potency [3] | Potency [4] | Potency [5]

COc1ccc(/C=C2\SC(=S)N(NS(=O)(=O)c3ccc(C)cc3)C2=O)c(OC)c1
active: Potency [1] 14.1 µM
inactive: Potency [2] | activation [3] 6.75% [at 17.1 µM, percent relative to cAMP agonist control] | Potency [4] | activity change, negative = inhibition [5] 7.67% [at 30.8 µM]

COc1ccccc1C(=O)NC(=O)Cn1nc(C)c([N+](=O)[O-])c1C
inactive: Potency [1] | Potency [2] | activation [3] 4.27% [at 17.1 µM, percent relative to cAMP agonist control] | Potency [4] | activity change, negative = inhibition [5] 11.7% [at 30.8 µM]

COc1cc(CNn2cnnc2)ccc1OCC(=O)NC(C)(C)C
inactive: Potency [1] | Potency [2] | Potency [3] | Potency [4] | Potency [5]

COc1cccc(OC)c1OC(=O)/C=C/c1ccc(C)o1
inactive: Potency [1] | Potency [2] | activation [3] -0.917% [at 17.1 µM, percent relative to cAMP agonist control] | Potency [4] | activity change, negative = inhibition [5] -18.3% [at 30.8 µM]

CCc1cccc2cc3c(N)c(C(=O)Nc4ccc(S(=O)(=O)N5CCCC5)cc4)sc3nc12
inactive: Potency [2] | Potency [3] | Potency [5]
active: Potency [1] 75.7 µM | Potency [4] 67.5 µM

COc1ccc(C(Sc2ccccc2)c2ccccc2)cc1OC (stereo not given)
active: Potency [4] 21.3 µM
inactive: Potency [1] | Potency [2] | Potency [3] | Potency [5]

Cc1ccc(C)c(-c2ccc(=O)n(Cc3cccc(Br)c3)n2)c1
inactive: Potency [1] | Potency [2] | Potency [3] | Potency [5]
active: Potency [4] 19 µM

Cc1cc(NC(=O)CSc2sc3c(O)cc(=O)[nH]c3c2C#N)ccc1Br
active: Potency [1] 42.6 µM
inactive: Potency [2] | Potency [3] | Potency [4] | Potency [5]

CC(=O)C1=C(C)OC2(O)c3ccccc3C(=O)C12O (stereo not given)
inactive: Potency [1] | Potency [2] | activation [3] 4.3% [at 17.1 µM, percent relative to cAMP agonist control] | Potency [4] | activity change, negative = inhibition [5] -10.4% [at 30.8 µM]

O=C1CSC2(C(=O)N(Cc3ccccc3F)c3ccccc32)N1c1ccc(F)cc1 (stereo not given)
inactive: Potency [1] | Potency [2] | Potency [3] | outcome [4] inactive [at 12.7 µM] | Potency [5]

O=C(Nc1ccccc1)c1ccccc1Br
inactive: Potency [1] | Potency [2] | Potency [3] | Potency [4] | Potency [5]

O=C(c1ccccc1)c1ccc2nc(-c3ccco3)c(-c3ccco3)nc2c1
active: Potency [1] 4.78 µM
inactive: Potency [2] | Potency [3] | Potency [4] | Potency [5]

Cc1ccc(C(NC(=O)C(C)C)c2cc([N+](=O)[O-])c3cccnc3c2O)cc1 (stereo not given)
active: Potency [1] 35.5 µM
inactive: Potency [2] | activation [3] 0.958% [at 17.1 µM, percent relative to cAMP agonist control] | Potency [4] | activity change, negative = inhibition [5] -17.2% [at 30.8 µM]

O=C(CSc1nnc(SCc2ccccc2)s1)N/N=C/C=C\c1ccco1
inactive: Potency [2] | Potency [3] | Potency [4] | Potency [5]
active: Potency [1] 42.6 µM

CC(=O)NCCn1c(C)cc2ccccc21
inactive: Potency [1] | Potency [2] | activation [3] 5.87% [at 17.1 µM, percent relative to cAMP agonist control] | Potency [4] | activity change, negative = inhibition [5] -13.2% [at 30.8 µM]

COc1ccc(-c2cc(OC(=O)c3ccc(Cl)cc3)c3c(C)oc(C)c3c(=O)c2)cc1
active: Potency [1] 75.7 µM
inactive: Potency [2] | Potency [3] | Potency [4] | Potency [5]

COc1ccc(-n2c(SCC(=O)Nc3nccs3)nc3c(c2=O)SC(C)C3)cc1 (stereo not given)
inactive: Potency [1] | Potency [2] | Potency [3] | Potency [4] | Potency [5]

CCc1ccc2c(c1)C(NC(C)=O)C(=O)N2CCN1CCOCC1 (stereo not given)
active: Potency [1] 19 µM
inactive: Potency [2] | Potency [3] | Potency [4] | Potency [5]

O=C(NCc1ccco1)c1c[nH]c2ccc(S(=O)(=O)N3CCOCC3)cc2c1=O
inactive: Potency [1] | Potency [2] | activation [3] 7.59% [at 17.1 µM, percent relative to cAMP agonist control] | Potency [4] | activity change, negative = inhibition [5] 1.66% [at 30.8 µM]

O=S1(=O)CCO[C@H]2Cc3ccccc3[C@H]2N1Cc1ccc(Cl)cc1
inactive: Potency [1] | Potency [2] | activation [3] -2.47% [at 17.1 µM, percent relative to cAMP agonist control] | Potency [4] | activity change, negative = inhibition [5] -21.2% [at 30.8 µM]

O=C(c1ccco1)N(Cc1ccc([N+](=O)[O-])cc1)c1ccc(Cl)cc1
inactive: Potency [1] | Potency [2] | Potency [3] | Potency [4] | Potency [5]

C=CCN(c1ccccc1)S(=O)(=O)c1cccc(C(=O)N2CC(C)CC(C)C2)c1 (stereo not given)
inactive: Potency [1] | Potency [2] | Potency [3] | Potency [4] | Potency [5]

O=C1N=c2ccccc2=C1c1sc(Nc2ccc(O)cc2)nc1O
active: Potency [1] 30.1 µM
inactive: Potency [2] | Potency [3] | Potency [4] | Potency [5]

COc1cc(Cl)c(C)cc1NC(=O)CSc1cc(Cl)ccc1Cl
active: Potency [1] 67.5 µM
inactive: Potency [2] | Potency [3] | Potency [4] | Potency [5]

O=C(O)c1ccc(NC2=C/C(=N/S(=O)(=O)c3cccs3)c3ccccc3C2=O)cc1
inactive: Potency [2] | Potency [3] | Potency [4] | Potency [5]
active: Potency [1] 60.1 µM

CCOC(=O)c1sc(N2C(=O)C(O)=C(C(=O)c3ccco3)C2c2cccc([N+](=O)[O-])c2)nc1C (stereo not given)
inactive: Potency [2] | Potency [3] | Potency [4] | Potency [5]
active: Potency [1] 5.36 µM
